Data reported in the supplement of paper PMC11732987, “Enantioselective OTUD7B fragment discovery through chemoproteomics screening and high-throughput optimisation” (Communications Chemistry, 2025).

How the values were obtained:
Assay in all cases: log2 ratio of Biotin-Ahx-Ub-VS probe labelling (fragment/DMSO); higher = less target engagement (more negative = stronger competition), active = hit call of the paper (q ≤ 0.05, log2 ratio ≤ -1)
Settings in all cases: compound concentration: 200 uM; treatment time: 3 h
UniProt O00507 = target: UniProt O00507
Sequence of UniProt O00507 (O00507 whole entry, the tested form may be a part): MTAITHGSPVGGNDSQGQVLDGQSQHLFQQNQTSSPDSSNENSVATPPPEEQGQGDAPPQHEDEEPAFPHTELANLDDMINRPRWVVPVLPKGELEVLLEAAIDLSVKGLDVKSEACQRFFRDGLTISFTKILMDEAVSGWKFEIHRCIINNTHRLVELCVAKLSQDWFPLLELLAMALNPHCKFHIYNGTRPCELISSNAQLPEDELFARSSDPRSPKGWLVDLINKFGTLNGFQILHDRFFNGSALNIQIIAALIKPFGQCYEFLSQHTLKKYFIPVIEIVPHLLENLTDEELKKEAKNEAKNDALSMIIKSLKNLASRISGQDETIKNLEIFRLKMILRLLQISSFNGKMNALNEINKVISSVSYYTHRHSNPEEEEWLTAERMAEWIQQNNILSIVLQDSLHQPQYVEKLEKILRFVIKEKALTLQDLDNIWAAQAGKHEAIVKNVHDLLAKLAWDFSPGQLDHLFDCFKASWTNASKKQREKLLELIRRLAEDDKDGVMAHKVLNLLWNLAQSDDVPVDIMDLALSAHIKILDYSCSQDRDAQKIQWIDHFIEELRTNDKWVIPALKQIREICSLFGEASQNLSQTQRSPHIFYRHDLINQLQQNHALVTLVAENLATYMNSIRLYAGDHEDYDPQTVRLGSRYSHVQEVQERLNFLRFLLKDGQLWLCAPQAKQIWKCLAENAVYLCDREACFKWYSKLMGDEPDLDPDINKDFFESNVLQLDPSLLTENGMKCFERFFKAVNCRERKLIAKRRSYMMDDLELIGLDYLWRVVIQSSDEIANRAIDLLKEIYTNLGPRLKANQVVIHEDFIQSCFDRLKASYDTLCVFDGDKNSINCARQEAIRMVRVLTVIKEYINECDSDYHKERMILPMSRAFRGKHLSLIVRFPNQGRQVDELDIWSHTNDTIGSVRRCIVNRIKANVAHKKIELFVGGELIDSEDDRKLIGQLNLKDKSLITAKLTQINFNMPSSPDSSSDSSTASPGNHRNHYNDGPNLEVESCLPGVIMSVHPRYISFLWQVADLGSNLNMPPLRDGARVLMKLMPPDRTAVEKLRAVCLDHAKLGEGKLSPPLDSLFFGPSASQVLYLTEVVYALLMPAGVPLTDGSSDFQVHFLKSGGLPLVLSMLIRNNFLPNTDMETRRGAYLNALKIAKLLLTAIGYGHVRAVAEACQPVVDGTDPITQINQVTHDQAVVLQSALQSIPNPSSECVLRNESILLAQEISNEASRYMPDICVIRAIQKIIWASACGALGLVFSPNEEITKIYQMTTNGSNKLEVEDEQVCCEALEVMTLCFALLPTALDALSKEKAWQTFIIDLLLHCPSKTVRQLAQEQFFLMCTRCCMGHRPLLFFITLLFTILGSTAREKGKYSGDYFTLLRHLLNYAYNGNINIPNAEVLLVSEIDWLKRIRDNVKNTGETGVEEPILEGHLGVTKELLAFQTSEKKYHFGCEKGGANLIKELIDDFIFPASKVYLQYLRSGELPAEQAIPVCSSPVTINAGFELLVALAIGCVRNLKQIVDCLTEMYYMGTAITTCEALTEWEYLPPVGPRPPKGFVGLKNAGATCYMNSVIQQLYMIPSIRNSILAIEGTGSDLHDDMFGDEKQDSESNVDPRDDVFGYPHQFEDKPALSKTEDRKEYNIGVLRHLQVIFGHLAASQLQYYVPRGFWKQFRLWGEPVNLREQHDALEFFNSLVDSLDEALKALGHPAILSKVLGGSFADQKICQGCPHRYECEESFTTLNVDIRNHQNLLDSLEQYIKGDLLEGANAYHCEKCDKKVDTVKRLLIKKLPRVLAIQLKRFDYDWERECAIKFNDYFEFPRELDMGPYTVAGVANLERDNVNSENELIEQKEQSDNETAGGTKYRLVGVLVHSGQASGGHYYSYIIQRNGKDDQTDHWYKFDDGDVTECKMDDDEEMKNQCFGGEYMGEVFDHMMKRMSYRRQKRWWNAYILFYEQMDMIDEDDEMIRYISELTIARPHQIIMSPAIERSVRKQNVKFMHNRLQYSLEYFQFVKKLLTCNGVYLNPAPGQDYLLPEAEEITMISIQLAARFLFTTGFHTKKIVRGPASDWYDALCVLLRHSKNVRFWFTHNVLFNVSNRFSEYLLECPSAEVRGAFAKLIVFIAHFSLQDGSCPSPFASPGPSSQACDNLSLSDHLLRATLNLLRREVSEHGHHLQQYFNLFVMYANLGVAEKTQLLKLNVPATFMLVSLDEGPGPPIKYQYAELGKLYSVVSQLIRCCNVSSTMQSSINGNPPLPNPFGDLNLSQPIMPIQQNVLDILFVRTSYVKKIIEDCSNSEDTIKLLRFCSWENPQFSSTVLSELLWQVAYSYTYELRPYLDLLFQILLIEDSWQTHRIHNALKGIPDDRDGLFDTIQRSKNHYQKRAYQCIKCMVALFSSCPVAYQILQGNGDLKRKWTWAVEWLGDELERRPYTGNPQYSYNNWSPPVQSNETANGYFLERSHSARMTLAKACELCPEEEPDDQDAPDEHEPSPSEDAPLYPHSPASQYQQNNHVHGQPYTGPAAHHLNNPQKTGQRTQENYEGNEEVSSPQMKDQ
Outline: (§1)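 In triplicate, 495 µg of HEK293T lysate per sample was incubated with fragment at 200 µM or vehicle for 3 h. Biotin-Ahx-Ub-VS was then added to 0.5 µM final for 1 h, and labelled DUBs were captured with NeutrAvidin, digested with LysC and trypsin, and measured by diaPASEF LC-MS/MS. Data are average log2 fragment/vehicle ratios by unpaired t-test from global-median-normalised Spectronaut label-free quantities, restricted to proteins with ≥2 unique peptides.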

UniProt P51784 = target: UniProt P51784
Sequence of UniProt P51784 (P51784 whole entry): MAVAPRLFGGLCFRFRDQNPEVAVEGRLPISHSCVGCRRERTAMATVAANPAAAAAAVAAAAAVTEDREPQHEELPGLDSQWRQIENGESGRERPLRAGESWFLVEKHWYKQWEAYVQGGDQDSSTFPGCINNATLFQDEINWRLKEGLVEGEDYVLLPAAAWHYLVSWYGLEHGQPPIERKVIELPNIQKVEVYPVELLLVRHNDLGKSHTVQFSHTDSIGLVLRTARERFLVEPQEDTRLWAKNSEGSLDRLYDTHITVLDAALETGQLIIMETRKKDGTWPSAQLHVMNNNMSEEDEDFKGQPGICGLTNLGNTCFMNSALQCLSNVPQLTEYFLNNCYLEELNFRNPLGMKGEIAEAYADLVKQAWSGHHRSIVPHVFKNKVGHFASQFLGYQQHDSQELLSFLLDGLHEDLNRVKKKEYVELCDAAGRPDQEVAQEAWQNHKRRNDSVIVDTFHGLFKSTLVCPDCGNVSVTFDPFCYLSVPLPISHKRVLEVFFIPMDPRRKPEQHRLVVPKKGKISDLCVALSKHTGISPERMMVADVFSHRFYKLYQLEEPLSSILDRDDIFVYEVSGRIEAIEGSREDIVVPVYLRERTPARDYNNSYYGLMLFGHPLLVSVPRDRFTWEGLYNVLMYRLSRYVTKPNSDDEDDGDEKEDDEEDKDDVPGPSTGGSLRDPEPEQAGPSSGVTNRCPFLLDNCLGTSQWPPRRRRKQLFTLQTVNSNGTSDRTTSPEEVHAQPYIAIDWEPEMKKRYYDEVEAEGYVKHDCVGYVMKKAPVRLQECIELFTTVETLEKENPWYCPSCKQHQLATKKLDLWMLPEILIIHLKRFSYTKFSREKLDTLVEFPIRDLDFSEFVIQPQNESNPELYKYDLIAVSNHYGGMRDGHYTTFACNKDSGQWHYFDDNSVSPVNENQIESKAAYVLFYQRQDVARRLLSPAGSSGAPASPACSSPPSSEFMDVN
Outline: as §1

UniProt Q5T2D3 = target: T1, UniProt Q5T2D3
T1 sequence (whole entry): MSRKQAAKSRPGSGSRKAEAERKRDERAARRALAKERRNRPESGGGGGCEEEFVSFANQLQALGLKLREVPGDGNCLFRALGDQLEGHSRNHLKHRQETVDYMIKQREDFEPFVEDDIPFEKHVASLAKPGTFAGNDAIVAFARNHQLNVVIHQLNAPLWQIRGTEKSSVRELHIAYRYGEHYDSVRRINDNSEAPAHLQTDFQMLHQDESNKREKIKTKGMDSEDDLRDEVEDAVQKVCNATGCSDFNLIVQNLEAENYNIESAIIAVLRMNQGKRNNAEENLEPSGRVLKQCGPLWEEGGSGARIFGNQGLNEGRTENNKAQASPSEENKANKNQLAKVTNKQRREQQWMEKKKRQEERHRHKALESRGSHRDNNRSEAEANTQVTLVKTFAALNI
Outline: as §1

UniProt Q8TE49 = target: T2, UniProt Q8TE49
T2 sequence (whole entry): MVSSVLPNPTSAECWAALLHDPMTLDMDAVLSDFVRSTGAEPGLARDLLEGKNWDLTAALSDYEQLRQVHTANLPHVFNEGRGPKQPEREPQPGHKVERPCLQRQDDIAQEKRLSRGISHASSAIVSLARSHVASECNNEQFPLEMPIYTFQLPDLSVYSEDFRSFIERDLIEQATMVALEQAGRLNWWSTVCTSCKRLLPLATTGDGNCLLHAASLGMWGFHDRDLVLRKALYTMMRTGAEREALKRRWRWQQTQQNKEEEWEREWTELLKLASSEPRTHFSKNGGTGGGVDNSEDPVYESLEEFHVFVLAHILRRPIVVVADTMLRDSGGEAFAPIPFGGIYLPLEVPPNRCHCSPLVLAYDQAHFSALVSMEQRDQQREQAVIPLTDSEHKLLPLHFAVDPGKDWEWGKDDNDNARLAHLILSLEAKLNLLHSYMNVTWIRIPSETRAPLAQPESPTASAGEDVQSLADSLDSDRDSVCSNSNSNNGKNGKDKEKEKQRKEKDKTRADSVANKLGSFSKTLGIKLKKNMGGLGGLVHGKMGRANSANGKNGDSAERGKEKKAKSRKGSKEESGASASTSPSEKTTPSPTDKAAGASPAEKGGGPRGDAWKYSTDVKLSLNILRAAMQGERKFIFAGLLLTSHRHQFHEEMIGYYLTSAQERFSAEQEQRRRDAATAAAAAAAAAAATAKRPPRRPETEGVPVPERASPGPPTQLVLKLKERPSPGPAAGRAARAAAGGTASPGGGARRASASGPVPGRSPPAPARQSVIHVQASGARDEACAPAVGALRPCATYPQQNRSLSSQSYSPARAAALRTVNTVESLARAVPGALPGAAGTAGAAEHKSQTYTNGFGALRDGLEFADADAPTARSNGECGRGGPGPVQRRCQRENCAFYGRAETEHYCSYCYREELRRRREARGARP
Outline: as §1

UniProt Q9P2H5 = target: T3, UniProt Q9P2H5
T3 sequence (whole entry): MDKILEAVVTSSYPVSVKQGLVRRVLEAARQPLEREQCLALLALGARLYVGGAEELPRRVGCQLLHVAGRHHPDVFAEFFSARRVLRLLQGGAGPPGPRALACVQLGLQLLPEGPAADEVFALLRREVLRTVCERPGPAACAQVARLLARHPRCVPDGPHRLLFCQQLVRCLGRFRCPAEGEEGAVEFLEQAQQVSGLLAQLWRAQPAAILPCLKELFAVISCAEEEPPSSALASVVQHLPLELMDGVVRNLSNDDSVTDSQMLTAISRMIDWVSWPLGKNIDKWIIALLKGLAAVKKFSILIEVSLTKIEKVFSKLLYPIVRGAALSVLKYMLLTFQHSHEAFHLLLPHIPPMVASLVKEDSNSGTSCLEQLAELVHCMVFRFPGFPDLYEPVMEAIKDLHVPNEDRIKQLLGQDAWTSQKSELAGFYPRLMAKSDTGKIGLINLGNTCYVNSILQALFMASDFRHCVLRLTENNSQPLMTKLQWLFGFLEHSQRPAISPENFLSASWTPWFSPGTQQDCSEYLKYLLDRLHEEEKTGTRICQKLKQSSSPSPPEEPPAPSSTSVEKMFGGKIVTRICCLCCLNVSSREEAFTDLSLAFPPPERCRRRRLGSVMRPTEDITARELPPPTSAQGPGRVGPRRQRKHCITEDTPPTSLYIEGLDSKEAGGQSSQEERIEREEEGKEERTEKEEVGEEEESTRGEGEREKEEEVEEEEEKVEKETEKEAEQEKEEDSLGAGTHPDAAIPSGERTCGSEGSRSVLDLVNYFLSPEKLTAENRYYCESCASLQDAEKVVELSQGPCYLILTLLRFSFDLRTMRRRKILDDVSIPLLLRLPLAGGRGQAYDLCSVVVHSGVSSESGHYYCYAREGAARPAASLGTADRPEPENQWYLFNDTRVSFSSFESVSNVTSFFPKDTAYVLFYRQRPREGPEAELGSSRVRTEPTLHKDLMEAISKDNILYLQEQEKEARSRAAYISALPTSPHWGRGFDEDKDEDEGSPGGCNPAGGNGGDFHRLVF
Outline: as §1

UniProt Q9UGI0 = target: T4, UniProt Q9UGI0
T4 sequence (whole entry): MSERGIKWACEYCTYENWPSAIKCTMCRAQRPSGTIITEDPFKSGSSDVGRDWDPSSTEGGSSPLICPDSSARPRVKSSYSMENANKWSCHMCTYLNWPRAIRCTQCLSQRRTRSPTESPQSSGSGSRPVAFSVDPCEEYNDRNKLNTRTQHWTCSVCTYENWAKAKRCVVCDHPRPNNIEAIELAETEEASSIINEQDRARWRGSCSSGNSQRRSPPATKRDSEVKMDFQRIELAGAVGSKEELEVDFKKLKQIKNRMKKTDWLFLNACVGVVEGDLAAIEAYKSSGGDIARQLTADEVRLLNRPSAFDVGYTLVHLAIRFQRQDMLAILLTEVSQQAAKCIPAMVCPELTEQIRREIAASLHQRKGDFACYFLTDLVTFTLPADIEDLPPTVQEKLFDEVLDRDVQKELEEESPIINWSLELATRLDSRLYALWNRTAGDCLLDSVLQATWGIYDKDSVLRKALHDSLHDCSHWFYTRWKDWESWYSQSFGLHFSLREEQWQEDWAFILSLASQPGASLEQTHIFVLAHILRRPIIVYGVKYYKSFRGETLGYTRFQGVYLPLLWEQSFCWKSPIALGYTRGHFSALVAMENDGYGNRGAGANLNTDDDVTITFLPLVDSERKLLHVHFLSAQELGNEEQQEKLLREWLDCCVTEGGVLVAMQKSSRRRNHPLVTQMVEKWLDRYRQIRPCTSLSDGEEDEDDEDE
Outline: as §1

YOD1 = target: T5, YOD1 (UniProt Q5VVQ6)
T5 sequence (whole entry): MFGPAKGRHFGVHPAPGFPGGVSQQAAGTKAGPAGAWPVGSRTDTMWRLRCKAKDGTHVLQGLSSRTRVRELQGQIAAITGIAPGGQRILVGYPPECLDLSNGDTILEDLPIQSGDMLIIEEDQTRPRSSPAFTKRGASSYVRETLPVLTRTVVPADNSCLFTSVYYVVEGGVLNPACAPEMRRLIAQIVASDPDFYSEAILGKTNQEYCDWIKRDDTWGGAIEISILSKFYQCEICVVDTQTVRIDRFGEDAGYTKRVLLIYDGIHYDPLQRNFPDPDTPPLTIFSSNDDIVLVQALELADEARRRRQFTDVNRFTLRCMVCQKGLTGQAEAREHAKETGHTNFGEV
Outline: as §1

Measured: log2 ratio of Biotin-Ahx-Ub-VS probe labelling

CC(NC(=O)CCl)c1csc(-c2ccccc2)n1.Cl (stereo not given)
inactive: UniProt O00507 -0.472 | UniProt P51784 -0.138 | UniProt Q5T2D3 -0.671 | UniProt Q9P2H5 -0.482 | UniProt Q9UGI0 -0.494 | YOD1 -0.459
active: UniProt Q8TE49 -1.08

CC(NC(=O)CCl)c1ccc2[nH]ncc2c1 (stereo not given)
active: UniProt Q8TE49 -1.1
inactive: UniProt O00507 -0.939 | UniProt P51784 -0.173 | UniProt Q5T2D3 -0.26 | UniProt Q9P2H5 -0.0706 | UniProt Q9UGI0 -0.756 | YOD1 -0.629

N#Cc1ccc(CNC(=O)CCl)cc1
inactive: UniProt O00507 -0.0509 | UniProt P51784 -0.059 | UniProt Q5T2D3 -0.00706 | UniProt Q8TE49 -0.236 | UniProt Q9P2H5 -0.0879 | UniProt Q9UGI0 -0.592 | YOD1 -0.136

CC(c1ccccc1)N(C)C(=O)CCl (stereo not given)
inactive: UniProt O00507 -0.143 | UniProt P51784 -0.169 | UniProt Q5T2D3 -0.0617 | UniProt Q8TE49 -0.555 | UniProt Q9P2H5 -0.0284 | UniProt Q9UGI0 -0.295 | YOD1 0.101

O=C(CCl)N1CCOCCC1c1ccccc1 (stereo not given)
inactive: UniProt O00507 -0.114 | UniProt P51784 0.0584 | UniProt Q5T2D3 -0.173 | UniProt Q8TE49 -0.54 | UniProt Q9P2H5 -0.305 | UniProt Q9UGI0 -0.25 | YOD1 0.199
